According to PubChem BioAssay AID686978 (National Center for Advancing Translational Sciences (NCATS), 2013):
Several values for one entry are separate records, joined by “and”; a condition that tells them apart may be missing. Equal entries are not always repeated. Hit rate of the full screen: of about 420,000 compounds, about 64,000 (15%) were called active. Inconclusive results (about 27%) are left out. Calls follow the shape of the dose curve; as a rule, active = well fitted inhibition curve with a large enough effect; inconclusive = small, poorly fitted or top-dose-only effect; inactive = flat fitted curve, though single readings scatter. The entries come from a sample that favours actives as a whole.

Experiment: qHTS for Inhibitors of human tyrosyl-DNA phosphodiesterase 1 (TDP1): qHTS in cells in absence of CPT; also: nearly all actives have a fitted effect of over 55% in size
Details: DT40 Tdp1-/- hTDP1 cells, no CPT, ATP luminescence, 48 h; series mostly up to 46.2 µM; activity change, negative = growth inhibition: at the top concentration
Summary of the method: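 Seeded 400 DT40-hTDP1 cells/well (vehicle DMSO, no 20 nM CPT); pinned compounds; ≥48 hr at 37 °C; CellTiter-Glo luminescence as viability measure.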
% is scaled to controls: 0 for no effect and ±100 for the full control effect; potency is read from the fitted curve at half-maximal effect.

Compound	activity change, negative = growth inhibition	Potency
CC=C(C)C(=O)OC1CCN2CC=C(COC(=O)C(O)(C(C)OC)C(C)(C)O)C12 (stereo not drawn)	1.67% (inactive)	–
COC1CC(OC2CC[C@@]3(C=O)C4CC[C@]5(C)C(C6=CC(=O)OC6)CC[C@@]5(O)C4CC[C@]3(O)C2)OC(C)C1O (stereo partly drawn)	–	0.92 µM (active)
O=C(NCC(c1cccnc1)N1CCN(c2ccccc2)CC1)Oc1ccccc1 (stereo not drawn)	-19.5% (inactive)	–
O=C1/C(=C\c2ccc3c(c2)OCO3)N2CCC1CC2	–	inactive
CC1CCCN1CCC(C(N)=O)(c1ccccc1)c1ccccc1 (stereo not drawn)	-4.44% (inactive)	–
Cc1ccc(-c2cc(C(=O)N3CCC4(CC3)OCCO4)no2)cc1	-26.7% (inactive)	–
O=C(O)COc1ccccc1/C=C1\C(=O)NC(=O)N(CCC2=CCCCC2)C1=O	0.529% (inactive)	–
O=C1C2CCN(CC2)C1(CO)CO	–	5.96 µM (active) and 4.61 µM (active)
COC(=O)C1=C(c2ccc(OCc3ccccc3)cc2)C[C@@H]2CC[C@H]1N2C(=O)NCc1ccc(Cl)cc1	–	16.4 µM (active)
CNCC[C@H](Oc1ccc(C(F)(F)F)cc1)c1ccccc1	–	8.41 µM (active) and 14.6 µM (active)
Cn1cc(C(=O)OCC(=O)N2CCCC2)c2ccccc21	3.73% (inactive)	–
COc1ccc(NC(=O)c2cn(CCC#N)nc2-c2ccc([N+](=O)[O-])cc2)cc1	–	inactive
Cc1cc2ccccn2c1C(C[N+](=O)[O-])c1c(F)cccc1Cl (stereo not drawn)	–	14.6 µM (active)
COC(=O)[C@@]12C[C@@H](CC(=O)NCc3cccc(C(F)(F)F)c3)C(=O)N(Cc3ccco3)C1=CCC(C)(C)C2	–	13 µM (active)
COc1ccc(-n2c(O)c(C(C)=Nc3ccc4c(c3)CCC4)c(=O)[nH]c2=O)cc1	-28.5% (inactive)	–
CCN1c2nc3c(C)cccn3c(=O)c2CC2(C(=O)N(C)C(=O)N(C)C2=O)C1C (stereo not drawn)	-4.11% (inactive)	–
CCOP(=O)(OCC)C(O)c1ccc(OC)cc1OC (stereo not drawn)	-3.05% (inactive)	–
O=C1C2(Cl)C3(Cl)C4(Cl)C(Cl)(Cl)C5(Cl)C3(Cl)C1(Cl)C5(Cl)C24Cl (stereo not drawn)	–	16.4 µM (active)
CCOC(=O)[C@]12Cc3cc(OC)ccc3[C@H]1N(C(C)C)C(=O)c1ccccc12	–	6.51 µM (active)
COc1ccc(-c2nn(CCC#N)cc2C(=O)Nc2ccc(C(C)=O)cc2)cc1	5.46% (inactive)	–
COc1ccc2[nH]cc(CCNCc3ccc(Br)cc3)c2c1	–	10.3 µM (active)
O=C(N/N=C/c1c(O)n(Cc2ccccc2)c(=O)[nH]c1=O)c1ccccc1	–	inactive
O=[N+]([O-])c1ccc(Cl)c(Cl)c1	-16.7% (inactive)	–
C[C@@H]1CC[C@@]2(OC1)O[C@H]1C[C@H]3[C@@H]4CC=C5C[C@@H](O)[C@H](O)C[C@]5(C)C4CC[C@]3(C)[C@H]1[C@@H]2C (stereo partly drawn)	–	18.4 µM (active)
Cn1c(O)c(C(=Nc2ccc(F)cc2)c2ccccc2)c(=O)n(C)c1=O	–	9.2 µM (active)

Compound	activity change, negative = growth inhibition	Potency
N[C@H](Cc1o[nH]c(=O)c1Cl)C(=O)O	-6.29% (inactive)	–
CCN1C(=O)NC(=O)C2(CCCC2)C1=O	-4.11% (inactive)	–
O=C(N/N=C/c1c(O)n(C2CC2)c(=S)[nH]c1=O)c1ccccc1Cl	12.7% (inactive)	–
CCOC(=O)CC1=C(C(=O)OCC)C2(C(=O)N1)C(C(=O)OC)=C(N)Oc1ccccc12 (stereo not drawn)	0.689% (inactive)	–
Fc1ccc(N2CCN(Cc3ccc4c(c3)OCO4)CC2)cc1	-7.95% (inactive)	–
Cc1ccc(S(=O)(=O)N2CCCc3cc(NS(=O)(=O)c4cc(C)ccc4C)ccc32)cc1	–	13 µM (active)
COCCNC(=O)CN1C2CCC1CC(O)(c1cccnc1)C2 (stereo not drawn)	-16.8% (inactive)	–
Cc1ccc(C(C)C)c(OCC(=O)N2CCN(CC(=O)N3CCOCC3)CC2)c1	-17.4% (inactive)	–
OC(CNC1CCCCC1)c1ccccc1 (stereo not drawn)	-4.78% (inactive)	–
COc1ccc(C)cc1N(CC(=O)N1CCC(C)CC1)S(=O)(=O)c1ccc(C)cc1	–	13 µM (active)
O=C(COC(=O)Cc1ccccc1)Nc1ccc(F)cc1	1.09% (inactive)	–
CC(C)N(CC#CCC1(O)c2ccccc2-c2ccccc21)C(C)C	-24.2% (inactive)	–
COc1ccccc1CNC(=O)Cn1c(=O)oc2cc(Cl)ccc21	–	18.4 µM (active)
O=Cc1cn(Cc2ccc(F)cc2Cl)c2ccccc12	–	18.4 µM (active)
O=C(c1ccccc1[N+](=O)[O-])N1CCC2(CC1)OCCO2	-1.62% (inactive)	–
C/C(=C\C=C/[C@@H](C)C(=O)O)[C@H]1CN[C@H](C(=O)O)[C@@H]1CC(=O)O	-13% (inactive)	–
Cc1ccc(-n2c(O)c(C=NCC3CCCO3)c(=O)[nH]c2=O)c(C)c1 (stereo not drawn)	-4.24% (inactive)	–
CCCOC(=O)C1C2c3ccccc3C(c3ccccc32)C1C(=O)O (stereo not drawn)	-12.7% (inactive)	–
CN(C)C(=O)Oc1cc(OC(=O)N(C)C)cc(C(O)CNC(C)(C)C)c1 (stereo not drawn)	–	inactive
C#C[C@]1(OC(=O)CCCCCC)CC[C@H]2[C@@H]3CCC4=CC(=O)CC[C@@H]4[C@H]3CC[C@@]21C	-21.7% (inactive)	–
COc1ccccc1N=Nc1c(O)[nH]c(=S)[nH]c1=O	-17.8% (inactive)	–
O=c1[nH]c(=O)n(-c2ccc(F)cc2)c(O)c1C=NCCN1CCCCC1	4.02% (inactive)	–
O=c1[nH]c(=S)[nH]c(O)c1/C=C1\C=Nc2ccccc21	–	9.2 µM (active)
CCN(N=Nc1nonc1OC)c1nonc1OC	-6.66% (inactive)	–
O=C(CSC1c2ccccc2-c2ccccc21)N/N=C/c1ccccc1	-16.6% (inactive)	–

Compound	activity change, negative = growth inhibition	Potency
CN(C)C(=O)Oc1cc(=O)n2c3c(cccc13)CCC2	-22.8% (inactive)	–
O=c1oc2ccccc2c(O)c1C(c1ccccc1O)c1c(O)c2ccccc2oc1=O	-17.6% [at 9.04 µM] (inactive)	–
O=C(c1cc(S(=O)(=O)N2CCOCC2)ccc1F)N1CCC2(CC1)OCCO2	-19.4% (inactive)	–
CN(C)P(=S)(Nc1ccccc1)C(Cl)(Cl)Cl (stereo not drawn)	-28.9% (inactive)	–
CCc1ccccc1NC(=O)c1sc2nc3c(cc2c1N)CN(Cc1ccccc1)CC3	–	5.8 µM (active)
C[C@@H]1Cn2cnc(C(=O)Nc3ccc(CNC(=O)OC(C)(C)C)cc3)c2C(=O)N1	-111% (inactive)	–
CC(=O)N(C1=NCCCS1)c1ccccc1F	-3.5% (inactive)	–
Cc1c(C(=O)O)cccc1-n1c(C)cc(/C=C2\C(=O)NC(=O)N(c3ccc4c(c3)OCO4)C2=O)c1C	0.106% (inactive)	–
c1csc(CN2CC3(CCNCC3)C2)n1	-19.2% (inactive)	–
CCOc1ccc(CN(CCCl)CCCl)cc1C(=O)OC	–	4.11 µM (active)
COc1cc(Cl)ccc1Nc1ncc(C(=O)N2CCN(c3ccccc3OC)CC2)c2ccccc12	–	5.8 µM (active)
CCOC(=O)C(O)(c1ccc(N)c(OC)c1)C(F)(F)F (stereo not drawn)	-3.69% (inactive)	–
O=c1[nH]c(=O)n(CCc2ccc(F)cc2)c(O)c1/C=N/N1CCCCC1	-14.5% (inactive)	–
COc1ccccc1C1=NCc2nnc(CSC)n2-c2ccc(Cl)cc21	-17% (inactive)	–
O=C(O)c1cc[c]([Sb](=[O])([OH])[OH])cc1[N+](=O)[O-]	–	inactive
O=C(Cc1ccccc1[N+](=O)[O-])N1CCN(Cc2ccc3c(c2)OCO3)CC1	-18.5% (inactive)	–
O=c1[nH]c(=O)n(CCc2ccccc2)c(O)c1/C=N/N1CCOCC1	-2.42% (inactive)	–
CC[N+]1(CCOC(=O)C(O)(c2ccccc2)c2ccccc2)CCCCC1	-6.5% (inactive)	–
Cc1nc2nc(C)c(CCC(=O)N3CCC4(CC3)OCCO4)c(C)n2n1	-0.828% (inactive)	–
c1ccc(N2Cc3ccccc3-n3nncc3C2)nc1	-28.4% (inactive)	–
CCC1(C)CC(CCNCc2ccc(N(C)C)cc2)(c2ccc(F)cc2)CCO1 (stereo not drawn)	–	16.4 µM (active)
O=c1[nH]c(O)c(C=Nc2cc(F)cc(F)c2)c(=O)[nH]1	-3.87% (inactive)	–
N#CC(C#N)=Cc1cc(O)c(O)c([N+](=O)[O-])c1	-19.8% (inactive)	–
CC(=O)Nc1ccccc1C(=O)OCC(=O)c1cccc2ccccc12	-16.9% (inactive)	–
COc1ccc(CNCCc2c[nH]c3ccccc23)cc1OC	–	18.4 µM (active)

Compound	activity change, negative = growth inhibition	Potency
O=C(CCC(=O)N1C[C@H]2C[C@@H](C1)c1cccc(=O)n1C2)NCc1ccccc1C(F)(F)F	-0.958% (inactive)	–
COC1=C[C@]23CCCN2CCc2cc4c(cc2[C@@H]3[C@@H]1O)OCO4	-13.2% [at 9.04 µM] (inactive)	–
CNC(=S)N/N=C1\C2CN3CCN(C2)CC1(c1ccccc1)C3	6.18% (inactive)	–
CCc1ccc(N(CC)C(=O)CCn2cnc3onc(-c4ccc(F)cc4)c3c2=O)cc1	–	13 µM (active)
COC1C(O)C(C)OC(OC2CCC3(C=O)C(CCC4C3CCC3(C)C(C5=CC(=O)OC5)CCC43O)C2)C1O (stereo not drawn)	–	0.206 µM (active)
C[C@]12CCC3C(CC[C@H]4[C@H](O)[C@H](O)CC[C@]34C)C1CC[C@@H]2O (stereo partly drawn)	-15.9% (inactive)	–
CC(C)(Cc1c[nH]c2ccc(Cl)cc12)NCCOc1ccccc1OCC1CC1	–	26.6 µM (active) and 5.17 µM (active)
O=C(CN1CCCC1=O)NCCc1ccccc1	-11.4% (inactive)	–
CC(=O)OC1C2CCC3C1(CC(O)[C@@]1(O)[C@@H](CC(O)C1(C)C)[C@]3(C)O)C[C@@]2(C)O (stereo partly drawn)	0.989% (inactive)	–
COC(=O)C1=C(c2ccc(OCc3ccccc3)cc2)C[C@@H]2CC[C@H]1N2C(=O)NCc1cccc(F)c1	–	14.6 µM (active)
COC([CH2][Hg])CNC(=O)c1ccccc1OCC(=O)O (stereo not drawn)	–	1.68 µM (active)
Cc1ccc(P(=S)(c2ccc(C)o2)N2CCOCC2)o1	-28.3% (inactive)	–
c1ccc(C(CN2CCCCC2)c2ccccc2)cc1	-9.97% (inactive)	–
NCCc1ccc(S(=O)(=O)F)cc1	0.906% (inactive)	–
CN(C)/C=C(\C=[N+](C)C)c1[nH]ncc1[N+](=O)[O-]	7.97% (inactive)	–
CC1([N+](=O)[O-])COP(=O)(Nc2ccc(F)cc2)OC1 (stereo not drawn)	0.324% (inactive)	–
CN(C)c1nc(N(C)C)nc(N(C#N)CCCl)n1	-14.3% (inactive)	–
CC/C(=N\NC(=O)c1ccccc1O)c1c(O)n(Cc2ccccc2)c(=O)[nH]c1=O	22.5% (inactive)	–
O=C(/C=C/c1cccs1)c1cc(Cl)ccc1OC(=O)N1CCOCC1	–	16.4 µM (active)
CCC(C)(O)C(=O)OC1C(=O)OC2CC3C(C)=CC(=O)C(O)C3(C)C3C4(O)OCC23C1C(C)C4O (stereo not drawn)	–	0.13 µM (active)
Cc1cccc(-n2c(O)c(C=NC34CN5CN(CN(C5)C3)C4)c(=O)[nH]c2=O)c1	6.16% (inactive)	–
CNC(=O)Nc1ccc(C(O)(C(=O)OC)C(F)(F)F)cc1 (stereo not drawn)	-2.08% (inactive)	–
C#C[C@]1(O)CC[C@H]2[C@@H]3CCC4=C/C(=N/O)CC[C@@H]4[C@H]3CC[C@@]21CC	–	21.1 µM (active)
